# Source: PubChem BioAssay AID651947 (Broad Institute, 2012)
# Measured potencies and affinities stand elsewhere. Inconclusive results are not listed. Active and inactive are the calls of the source.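 The calls were made as follows: active = luminescence drop in HepG2 cells whose fitted half-effect dose is at most twice the top valid dose; inconclusive = flat curve with 30 to 70% signal loss, or unreliable fit; inactive = the rest.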
# Assay: cytotoxicity in HepG2 cells, dose response, cytotoxicity control, cell-based, plate reader, dry powder (AID 651947)
# Conditions: HepG2 viability, ATP luminescence (CellTiter-Glo), 48 h, hits give low values; at 26 µM unless noted
row,Structure (SMILES),max activity
1,c1ccc(-c2nnc(SCc3cccnc3)o2)cc1,17.3% (inactive)
2,c1ccc(CCc2nnc(SCc3ccccc3)o2)cc1,22.3% [at 3 µM] (inactive)
3,c1ccc(COc2nnc(-c3ccccc3)o2)cc1,-50.7% [at 1.6 µM] (inactive)
4,COc1ccc(-c2nnc(SCc3ccccc3)o2)cc1,-23.7% [at 6 µM] (inactive)
5,O=S(Cc1cn(-c2ccccc2)nn1)c1nnc(-c2ccc(Cl)cc2)o1 (stereo not given),-41.8% [at 12 µM] (inactive)
6,c1ccc(-n2cc(CSc3nnc(C4CCCC4)o3)nn2)cc1,20.3% [at 0.38 µM] (inactive)
7,FC(F)(F)Oc1ccc(-c2nnc(SCc3ccccc3)o2)cc1,21.1% [at 12 µM] (inactive)
8,Cc1ccc(-c2nnc(SCc3ccccc3)o2)cc1,15.2% [at 3 µM] (inactive)
9,FC(F)(F)Oc1ccccc1-c1nnc(SCc2ccccc2)o1,-9.41% [at 6 µM] (inactive)
10,Fc1ccc(Cn2cc(CSc3nnc(C4CCC4)o3)nn2)cc1,-41.8% [at 0.38 µM] (inactive)
11,COc1cccc(CSc2nnc(-c3ccccc3)o2)c1,25.7% (inactive)
12,Clc1cccc(-c2nnc(SCc3ccccc3)o2)c1,-48.3% [at 3 µM] (inactive)
13,c1ccc(-c2nnc(SCC3CC3)o2)cc1,18.8% [at 0.38 µM] (inactive)
14,Clc1ccc(-c2nnc(SCc3cn(-c4ccccc4)nn3)o2)cc1,-13% [at 3 µM] (inactive)
15,c1ccc(CSc2nnc(-c3cccs3)o2)cc1,-27.2% [at 12 µM] (inactive)
